Reference: PubChem BioAssay AID651658 (Broad Institute, 2012)
Among all 340,000 compounds or so, about 5,100 (1.5%) were called active.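 How the source made its calls: active means mean Tm shift, scaled 0 neutral to 100 positive control, at about 1.3% or above, every replicate too (limit read from the data); inconclusive means no clear call, values can overlap the other calls; inactive means the rest.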 For the sample, actives were picked, then their nearest neighbours and some compounds at random.

Each compound was assayed against Fibroblast growth factor 22 (Homo sapiens) (UniProt Q9HCT0) (assay: binders of human FGF22 protein, primary screen, FGF22 synaptogenesis inhibitor project, biophysical, thermal shift, single point (AID 651658)). Settings: recombinant FGF22 thermal shift, SYPRO orange fluorescence; at 9.99 µM; active compounds read high; percent of sucrose octasulfate shift, DMSO zero.
Chain of Fibroblast growth factor 22 (Homo sapiens) (Q9HCT0 whole entry, looked up): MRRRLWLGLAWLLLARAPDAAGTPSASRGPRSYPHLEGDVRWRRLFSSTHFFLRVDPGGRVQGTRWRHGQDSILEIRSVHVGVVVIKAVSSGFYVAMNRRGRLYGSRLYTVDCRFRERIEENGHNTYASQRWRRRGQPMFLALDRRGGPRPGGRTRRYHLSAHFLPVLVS
In the case of `CN1c2ccc(-c3cccc(C#N)c3)cc2[C@@H]2[C@@H](CCN2C(=O)C2CCC2)[C@@H]1CO`, the activity (Tm shift, normalised) is reported as -0.466% (inactive). `C=CCn1cc(-c2cccc(C(F)(F)F)c2)cc(C#N)c1=O` was tested, and the activity (Tm shift, normalised) was 42.9% (active). For `COc1cc(C(=O)NCC2(c3ccccc3)CCCC2)ccc1OC(C)C`, the activity (Tm shift, normalised) was -0.207% (inactive). With `O=C(NCc1ccccc1)[C@H]1CCCN1C(=O)[C@H]1CCCN1C(=O)N1CCOCC1` the activity (Tm shift, normalised) was 0.083% (inactive). For `CCOc1ccc(CCNC(=O)Nc2ccccc2)cc1OCC`, the activity (Tm shift, normalised) was -0.025% (inactive). In the case of `CN1C(=O)c2cc(NC(=O)c3cnccn3)ccc2OC[C@H]2O[C@@H](CC(=O)NCC3CCCCC3)CC[C@@H]21`, the activity (Tm shift, normalised) is reported as -0.186% (inactive). With `CCCN1[C@@H]2c3ccc(C4=CCCC4)c(=O)n3C[C@@H]2[C@@H](CO)[C@@H]1C(=O)NCc1ccccn1` the activity (Tm shift, normalised) was -0.078% (inactive). For `O=C(Nc1ccccc1)Nc1nnc(COc2ccccc2F)s1`, the activity (Tm shift, normalised) was 0.184% (inactive). `COC(=O)c1cccc(N(CC(=O)NCC2CCCO2)C(=O)CCC(=O)Nc2cc(C)on2)c1` (stereo not given) was tested, and the activity (Tm shift, normalised) was 43% (active). `CN1c2ccc(C3=CCCCC3)cc2[C@@H]2[C@@H](CCN2S(=O)(=O)c2ccccc2F)[C@H]1CO` was tested, and the activity (Tm shift, normalised) was -0.132% (inactive). `O=C(Nc1nnc(-c2ccccc2F)s1)c1ccccc1F` was tested, and the activity (Tm shift, normalised) was 2.31% (active). In the case of `CCN(CC)S(=O)(=O)c1ccc(Cl)c(C(=O)NC(C)C(c2cccs2)N2CCCC2)c1` (stereo not given), the activity (Tm shift, normalised) is reported as 43.4% (active). With `CCn1c(C(C)C)n[nH]c1=S` the activity (Tm shift, normalised) was 43.3% (active). `CCOc1ccc(S(=O)(=O)NCCC(=O)N2CCCCCCC2)cc1` was tested, and the activity (Tm shift, normalised) was 0.162% (inactive). For `Cc1ccc2[nH]cc(CCNC(=O)c3ccc([N+](=O)[O-])cc3)c2c1`, the activity (Tm shift, normalised) was 43.1% (active). In the case of `Cc1noc(C)c1S(=O)(=O)Nc1ccc2c(c1)CC(=O)N([C@@H](C)CO)C[C@@H](C)[C@H](CN(C)C)O2`, the activity (Tm shift, normalised) is reported as -0.289% (inactive). For `COc1cc(C)ccc1OCC(=O)OCC(=O)c1ccc[nH]1`, the activity (Tm shift, normalised) was 43.3% (active). `CN(C)C(=O)c1ccc(-c2ccc([C@@H]3[C@@H](CO)N4CCCCN(CC5CC5)C[C@H]34)cc2)cc1` was tested, and the activity (Tm shift, normalised) was -0.109% (inactive). For `CCCNC(=O)N1CC2(CN(C(=O)c3cnccn3)C2)c2c([nH]c3cc(OC)ccc23)[C@@H]1CO`, the activity (Tm shift, normalised) was 0.028% (inactive). In the case of `CC(=O)NC[C@@H]1[C@@H](c2ccccc2)[C@@H](CO)N1C(=O)Cc1cccnc1`, the activity (Tm shift, normalised) is reported as 1.29% (active). With `COC(=O)Cc1c(-c2[nH]c3ccccc3c2CC(=O)OC)[nH]c2ccccc12` the activity (Tm shift, normalised) was -0.112% (inactive). With `O=C(c1ccc(F)cc1)N1CC2(C1)[C@H](c1ccccc1)[C@@H](CO)N2Cc1ccccn1` the activity (Tm shift, normalised) was -0.271% (inactive). With `O=C(C[C@H]1CC[C@@H](NC(=O)Nc2ccc(F)cc2)[C@@H](CO)O1)NCCN1CCCC1` the activity (Tm shift, normalised) was -0.13% (inactive). For `N#CCSc1nc(-c2ccccc2)nc2ccc(F)cc12`, the activity (Tm shift, normalised) was -0.193% (inactive). With `O=C(C[C@H]1C[C@H]2c3cc(NC(=O)Nc4ccc(F)cc4)ccc3O[C@H]2[C@H](CO)O1)NCC1CC1` the activity (Tm shift, normalised) was 0.011% (inactive). In the case of `CC1CCCN(CC(O)COc2ccc3c(c2)OCO3)C1` (stereo not given), the activity (Tm shift, normalised) is reported as 0.154% (inactive). For `C[C@H]1CCCCO[C@H](CN(C)S(C)(=O)=O)[C@@H](C)CN([C@@H](C)CO)C(=O)c2cc(NC(=O)C3CCCCC3)ccc2O1`, the activity (Tm shift, normalised) was -0.096% (inactive). In the case of `N#CCC(=O)NC1CCC(CC2CCC(NC(=O)CC#N)CC2)CC1` (stereo not given), the activity (Tm shift, normalised) is reported as -0.185% (inactive). With `COc1cc(C(=S)NCc2ccccc2)cc(Br)c1O` the activity (Tm shift, normalised) was 44.4% (active). In the case of `C[C@H](CO)N1C[C@H](C)[C@H](CN(C)C)Oc2ncc(-c3ccncc3)cc2C1=O`, the activity (Tm shift, normalised) is reported as -0.058% (inactive). In the case of `O=C(C1CCCCC1)N1CC2(C1)[C@H](c1ccccc1)[C@@H](CO)N2Cc1cncnc1`, the activity (Tm shift, normalised) is reported as -0.162% (inactive). `C=CCc1ccccc1OCC(O)CN1CCN(CCO)CC1` (stereo not given) was tested, and the activity (Tm shift, normalised) was -0.051% (inactive). In the case of `O=C(Cc1ccc(Cl)cc1)NC1CCS(=O)(=O)C1` (stereo not given), the activity (Tm shift, normalised) is reported as -0.305% (inactive). With `O=C(CSCc1ccccc1)Nc1ccccc1` the activity (Tm shift, normalised) was -0.128% (inactive). In the case of `CCCN1C[C@@H](C)[C@@H](OC)CN(C)C(=O)c2ccc(NC(=O)Nc3cccc(F)c3)cc2OC[C@@H]1C`, the activity (Tm shift, normalised) is reported as -0.405% (inactive). In the case of `CCN(CC)CCNC(=O)c1ccc(NS(=O)(=O)c2ccc3c(c2)OCCO3)cc1`, the activity (Tm shift, normalised) is reported as 42.9% (active). `O=C(OCC(=O)N1CCN(C(=O)c2ccco2)CC1)c1ccc(Cl)c(Cl)c1` was tested, and the activity (Tm shift, normalised) was -0.203% (inactive). For `C[C@@H]1CN([C@H](C)CO)C(=O)c2cc(NC(=O)C3CCCCC3)ccc2O[C@H]1CN(C)C(=O)Nc1ccccc1`, the activity (Tm shift, normalised) was -0.036% (inactive). In the case of `Cc1ccc(-n2c(C)cc(C(=O)CSc3nnc4ccccn34)c2C)cc1`, the activity (Tm shift, normalised) is reported as 43.1% (active). In the case of `COc1ccc(NC(=O)Nc2ccc3c(c2)[C@@H]2C[C@H](CC(=O)N4CCCCC4)O[C@H](CO)[C@@H]2O3)cc1`, the activity (Tm shift, normalised) is reported as -0.385% (inactive). With `Cc1c(/C=N\NC(=O)c2cc3ccccc3o2)c2ccccc2n1C` the activity (Tm shift, normalised) was 0.961% (inactive). `O=[N+]([O-])c1cc2ccccc2nc1-c1ccccc1` was tested, and the activity (Tm shift, normalised) was 42.3% (inactive). With `Cc1nnc(SC(C(=O)c2ccccc2)c2ccccc2)[nH]c1=O` (stereo not given) the activity (Tm shift, normalised) was 0.339% (inactive). For `Cc1cc(C)cc(OCC(=O)NC(C)c2ccccc2)c1` (stereo not given), the activity (Tm shift, normalised) was 0.179% (inactive). `CC(=O)OC(COc1ccc(F)cc1)Cn1cnc2ccccc21` (stereo not given) was tested, and the activity (Tm shift, normalised) was 43% (active). With `Cc1cc(C(=O)O)ccc1[N+](=O)[O-]` the activity (Tm shift, normalised) was 0.06% (inactive). In the case of `O=C(C[C@@H]1C=C[C@H](NC(=O)CN2CCOCC2)[C@@H](CO)O1)NC1CCC1`, the activity (Tm shift, normalised) is reported as 0.045% (inactive). `COc1cc2nc(CN(C)Cc3ccc(F)cc3)[nH]c(=O)c2cc1OC` was tested, and the activity (Tm shift, normalised) was -0.106% (inactive). In the case of `O=C(CCC1CCCCC1)Nc1cc(C(F)(F)F)ccc1N1CCOCC1`, the activity (Tm shift, normalised) is reported as -0.247% (inactive). For `Cc1nnc(Nc2ccccc2F)s1`, the activity (Tm shift, normalised) was 0.041% (inactive). For `CC(C)c1cc(C(=O)NC2CCCCCC2)c2ccccc2n1`, the activity (Tm shift, normalised) was -0.159% (inactive). In the case of `COc1ccc(NC(=O)Nc2cccc3c2O[C@H](CN(C)S(=O)(=O)c2cn(C)cn2)[C@H](C)CN([C@@H](C)CO)C3=O)cc1`, the activity (Tm shift, normalised) is reported as -0.085% (inactive). With `COc1ccc(C2NC(=O)N(C)C(C)=C2[N+](=O)[O-])cc1` (stereo not given) the activity (Tm shift, normalised) was 0.013% (inactive). With `Cc1ccc(OCC(=O)Nc2ccc(N3CCN(C(=O)c4ccco4)CC3)cc2)c(C)c1` the activity (Tm shift, normalised) was -0.015% (inactive). In the case of `COc1ccc(-n2nc(C(=O)NCC(=O)N3CCN(c4ccccc4OC)CC3)c3ccccc3c2=O)c(OC)c1`, the activity (Tm shift, normalised) is reported as -0.112% (inactive). `C[C@@H]1CCCCO[C@H](CN(C)S(=O)(=O)c2ccc(Cl)cc2)[C@H](C)CN([C@@H](C)CO)C(=O)c2cc(NS(=O)(=O)c3cn(C)cn3)ccc2O1` was tested, and the activity (Tm shift, normalised) was -0.295% (inactive). `COc1ccccc1-c1ccc2c(c1)O[C@H](CN(C)C(=O)c1cccnc1)[C@H](C)CN([C@@H](C)CO)S2(=O)=O` was tested, and the activity (Tm shift, normalised) was -0.096% (inactive). `CO[C@@H]1CN(C)C(=O)c2cc(NC(=O)CC(F)(F)F)ccc2OC[C@H](C)N(S(=O)(=O)c2cn(C)cn2)C[C@H]1C` was tested, and the activity (Tm shift, normalised) was -0.268% (inactive). With `COc1ccc2c3c(n(C)c2c1)[C@@H](CO)N(C(=O)NC1CCCC1)CC31CCN(C(C)=O)CC1` the activity (Tm shift, normalised) was -0.236% (inactive). With `O=S(=O)(Nc1ccc2nc(N3CCOCC3)sc2c1)c1ccccc1` the activity (Tm shift, normalised) was -0.216% (inactive). With `CC=Cc1ccc2n(c1=O)C[C@H]1[C@H](CO)[C@@H](C(=O)NCCc3cn(C)cn3)[C@@H]2N1C(=O)CC` (mixture of isomers) the activity (Tm shift, normalised) was -0.32% (inactive). `COc1ccccc1C#Cc1cnc2c(c1)C(=O)N([C@H](C)CO)C[C@H](C)[C@H](CN(C)S(=O)(=O)c1cn(C)cn1)O2` was tested, and the activity (Tm shift, normalised) was 0.666% (inactive). In the case of `O=C(NNC(=O)c1ccc(Cl)cc1Cl)c1cccs1`, the activity (Tm shift, normalised) is reported as 43.3% (active). `COc1ccc(NC(=O)N(C)C[C@@H]2Oc3ccc(NS(=O)(=O)c4ccc(Cl)cc4)cc3C(=O)N([C@H](C)CO)C[C@@H]2C)cc1` was tested, and the activity (Tm shift, normalised) was 0.119% (inactive). In the case of `COc1ccc(Cc2nnc(SCC(=O)c3cccc([N+](=O)[O-])c3)n2C)cc1`, the activity (Tm shift, normalised) is reported as 0.217% (inactive). `O=C(Nc1ccccc1)c1ccccc1Br` was tested, and the activity (Tm shift, normalised) was -0.119% (inactive). With `CC=Cc1ccc2n(c1=O)C[C@@H]1[C@@H](CO)[C@H](C(=O)N[C@@H](C)c3ccccc3)[C@H]2N1Cc1ccncc1` (mixture of isomers) the activity (Tm shift, normalised) was -0.334% (inactive). `O=S(=O)(c1ccccc1)N(Cc1cccc(F)c1)c1ccccc1` was tested, and the activity (Tm shift, normalised) was -0.239% (inactive). With `O=C(C[C@H]1C[C@@H]2c3cc(NC(=O)c4ccc5c(c4)OCO5)ccc3O[C@@H]2[C@@H](CO)O1)NCc1cccnc1` the activity (Tm shift, normalised) was -0.297% (inactive). In the case of `C[C@@H]1CCCCO[C@@H](CN(C)C(=O)C2CCCCC2)[C@H](C)CN([C@H](C)CO)C(=O)c2cc(NC(=O)c3ccccc3)ccc2O1`, the activity (Tm shift, normalised) is reported as -0.449% (inactive). For `Cc1ccc(S(=O)(=O)Nc2ccc(F)c(S(=O)(=O)N3CCOCC3)c2)cc1`, the activity (Tm shift, normalised) was 43.3% (active). In the case of `CC(C)=C1C2CCC1C1C(=O)N(NC(=O)c3ccco3)C(=O)C21` (stereo not given), the activity (Tm shift, normalised) is reported as -0.011% (inactive). For `O=C(Nn1cnnc1)c1ccc([N+](=O)[O-])cc1`, the activity (Tm shift, normalised) was 42.7% (inactive). For `C[C@H]1CN([C@@H](C)CO)C(=O)c2cc(-c3cccnc3)cnc2O[C@@H]1CN(C)C(=O)C1CC1`, the activity (Tm shift, normalised) was 0.138% (inactive). For `CC1(C)OC(=O)C(=CNC(CO)C(=O)O)C(=O)O1` (stereo not given), the activity (Tm shift, normalised) was 43.2% (active).
